# Compounds with a hit are over-represented: about 14% of the library has one in this group of screens.
# CRE Fsk mod: CRE-bla signaling modulation under forskolin stimulation. CHO CRE-bla reporter (cAMP response element driving beta-lactamase), forskolin EC10, beta-lactamase ratio. AID 662. 71,000 compounds, 2.5% hits. Potency, µM (top dose mostly 38.2 µM), for inactives: at the highest dose activity change, negative = inhibition, usual class: activators; active means well fitted activation curve with a large enough effect in the signal ratio, with a control signal flat, not every such curve was filed as active; inconclusive means small, poorly fitted or top-dose-only effect, or effect the other way, or a change in a side signal; the % refers to the signal ratio; further: potency means the concentration at half of the fitted maximal effect; % of control where 0% means no effect
#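 Cells were plated overnight at 37 °C, exposed to compound titrations plus EC10 NKH 477 for 3 h, then given CCF4 dye for 2 h at room temperature. Blue/green (460/530 nm) ratio was converted to %Activity and AC50 values calculated.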
# 4MU fluor: compounds fluorescent in 4-MU spectral region | compound autofluorescence, 340/450 nm, 4-MU equivalents; stronger effect = higher value | max dye-equivalent concentration, M | 59,000 compounds, 11% hits; in the data active means max dye-equivalent concentration above about 10 nM; inconclusive means mostly about 1.1 nM to 9.6 nM
#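 Compounds in 100 mM Tris, pH 8.0, incubated 15 min at room temperature, then fluorescence read at 340 nm excitation/450 nm emission. Signal converted to 4-MU dye-equivalent concentration using an on-plate six-point 4-MU standard curve.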
# HSD17B inh: blocks hydroxysteroid 17-beta dehydrogenase activity; Q99714; recombinant HSD17B10, NADH fluorescence kinetic; Potency, µM (titrated, usually from 57.1 µM), for inactives: at the top dose activity change, negative = inhibition, hits mostly inhibitors; 75,000 compounds, 7.6% hits; AID 893;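 further: the protocol describes HADH2 (HSD17B10) and not the HSD17B4 of the title; potency means the concentration at half of the fitted maximal effect; on the % scale 0 is the no-effect control and ±100 the full control effect; nearly all actives have a fitted effect of over 70% in size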
#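 Activity followed as NADH fluorescence increase (ex 360, em 450 nm) every 30 seconds for 4 min, using final 90 uM beta-hydroxybutyryl CoA and 1 mM NAD+. Recombinant His-tagged enzyme, 20 nM, pH 9.0 Tris buffer, 15 min compound preincubation.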
# AID923: qHTS Assay for Allosteric/Competitive Inhibitors of Caspase-1: Spectroscopic Profiling in AFC Spectral Region; AID 923, 2007; compound fluorescence, AFC spectral region (405/520 nm); Potency, µM (doses to about 57.5 µM), for inactives: at the highest dose fluorescence increase, actives largely listed as activators; 75,000 compounds, 1.1% hits; further: potency means the concentration at half of the fitted maximal effect; 0% is about no effect
#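 Titrations up to 57 uM read every 20 sec for 3 min (405/520 nm) with 50 nM caspase 1 and 5 uM Ac-WEHD-AFC, pH 7.5 HEPES buffer. Fluorescence-vs-time intercept gave baseline, scaled against on-plate AFC standard.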
# HADH2 inh: inhibitors of human HADH2 dehydrogenase | Q99714 | 73,000 compounds, 3.4% hits | recombinant HADH2, NADH fluorescence, beta-hydroxybutyryl-CoA | Potency, µM (highest dose often 57.1 µM), for inactives: at the highest dose activity change, negative = inhibition, usual class: inhibitors; further: potency means the concentration at half of the fitted maximal effect; on the % scale 0 is the no-effect control and ±100 the full control effect; nearly all actives have a fitted effect of over 60% in size
# Target sequence (Q99714 whole entry, looked up, one chain of several): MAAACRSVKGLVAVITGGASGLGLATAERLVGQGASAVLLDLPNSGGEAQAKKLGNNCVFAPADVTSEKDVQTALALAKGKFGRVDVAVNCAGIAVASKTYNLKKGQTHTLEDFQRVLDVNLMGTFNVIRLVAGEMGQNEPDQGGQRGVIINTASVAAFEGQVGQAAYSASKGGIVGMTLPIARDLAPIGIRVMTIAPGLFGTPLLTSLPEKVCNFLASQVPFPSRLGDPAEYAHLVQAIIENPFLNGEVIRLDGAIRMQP
#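 Buffer 100 mM Tris-HCl pH 9.0/0.01% Tween-20; HADH2 20 nM; NAD+ 1 mM; beta-hydroxybutyryl-CoA 90 uM (all final). 15 min cpd preincubation, RT.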
# A350 fluor: compounds fluorescent in Alexa 350 spectral region | Compound autofluorescence, 340/450 nm, Alexa 350 dye-equivalents; stronger effect = higher value | max dye-equivalent concentration, M | 59,000 compounds, 11% hits; in the data active means max dye-equivalent concentration above about 10 nM; inconclusive means mostly about 1.1 nM to 9.6 nM
# CHO via 24h: cytotoxicity in CRE-bla CHO cells at 24 h; AID 905; CRE-bla CHO viability, ATP luminescence, 24 h; 120 tested, under 10 active; shares compounds with CRE Fsk mod; activity, negative = viability loss, % at 46.1 µM
# CHO tox 40h: reduces CRE-bla CHO cell viability after 40 hours. shares compounds with CRE Fsk mod. CRE-bla CHO viability, ATP luminescence, 40 h. Potency, µM, for the others: max response, most hits filed as inhibitors. 120 tested, under 10 active. AID 906
# CREB luc CRC: boosts CRE luciferase signal in HEK293 cells; shares compounds with CRE Fsk mod; HEK293 CRE-luc2P, NKH477 EC10 potentiation, luminescence, 4 h; Potency, µM (doses to about 38.3 µM), inactives show at the highest dose activity, positive = activation, most hits filed as activators; 120 compounds, 80% hits
# The depositor's hits bear a star; i = inactive; ? = inconclusive; nt = no result shown. Unless noted, the call rests on the fitted dose curve; in most records, active means well fitted curve in the direction sought with a large enough effect; inconclusive means small, poorly fitted or top-dose-only effect, or another doubt; inactive means no such curve, though single readings can be large; an effect the other way counts as inactive or inconclusive.
SMILES,CRE Fsk mod,4MU fluor,HSD17B inh,AID923,HADH2 inh,A350 fluor,CHO via 24h,CHO tox 40h,CREB luc CRC
C[C@H]1C2=C3C(CC[C@H]4C(OCc5ccc(F)cc5C(F)(F)F)OC[C@](C)([C@@H]34)N(C(=O)OC(C)(C)C)C2)C(CO)C1CO (some centres undefined),?,nt,-23%,-1%,1%,nt,nt,nt,nt
COc1ccc(Nc2cc(C)nc3nc(C)nn23)cc1Cl,?,nt,2%,0%,5%,nt,nt,nt,nt
C#CCSc1nnc(-c2cccc3ccccc23)o1,5%,i,?,1%,-6%,?,nt,nt,nt
Cn1c(/C(C#N)=C/C2CC=CCC2)nc2ccccc21 (centres undefined),-1%,i,1%,1%,0%,?,-12,-16%,16µM*
O=C(Nc1ccccc1O)c1cc(S(=O)(=O)N2CCOCC2)ccc1Cl,1%,i,2%,3%,-7%,i,5,-9%,16µM*
CCc1nn2cc(-c3ccccc3)nc2s1,7%,i,1%,2%,10%,i,nt,nt,nt
COc1ccc(Nc2nc(Nc3ccc(OC)cc3)nc(-n3[nH]c(=O)c(C)c3C)n2)cc1,nt,i,nt,nt,nt,i,?,?,0.5µM*
C=CCn1c(=O)/c(=C/c2cc(OC)c(OC)c(OC)c2)s/c1=C(/C#N)c1nc2ccccc2n1C,1µM*,?,-4%,8%,9%,?,-22,-28%,1µM*
N#CC12CCCCC1CC1CCCCC1(C#N)N2Cc1cccnc1 (centres undefined),nt,i,nt,nt,nt,i,nt,nt,nt
CCOc1ccc(-c2nnc3ccc(SCc4ccc(C(=O)OC)o4)nn23)cc1,2µM*,?,-17%,0%,?,?,-22,?,2.2µM*

# Compound activity: PubChem BioAssay, National Center for Advancing Translational Sciences (NCATS)
